# An excerpt weighted towards active compounds, which were near 1.6% of everything screened.
# KCNQ2 enhance: potentiators of rat KCNQ2 potassium channel | 310,000 compounds, 0.54% hits | AID 2239 | CHO-K1 KCNQ2, FluxOR thallium flux fluorescence; active compounds read high | O88943 | B-score at 10 µM;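 active = fluorescence ratio B-score at least 3 SD of library B-scores, with initial fluorescence B-score within 3 of them, cut at about 5.3 in these data; same plate scores as AID 2156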;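 note: B-score of peak minus minimum over baseline fluorescence ratio after K+ and Tl+ stimulus; positive B-score means potentiation of KCNQ2 with more thallium influx and brighter signal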
# KCNQ2 inh: KCNQ2 (rat) channel inhibition | O88943 | CHO-K1 KCNQ2, FluxOR thallium flux, 20 min; active compounds read low | B-score at 10 µM | 310,000 compounds, 1.1% hits | AID 2156;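 active = fluorescence ratio B-score at most minus 3 library SDs, with starting brightness B-score within 2 library SDs, cut at about -5.5 in these data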
# Kir21 confirm: confirmation of mouse Kir2.1 potassium channel inhibitors. shares compounds with KCNQ2 enhance. Kir2.1-expressing cells, FluxOR thallium flux fluorescence; active compounds read low. Tl flux remaining, % of negative control (active compounds read low), % at 10 µM. 2,300 compounds, 41% hits;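 active = Primary-screen hit whose thallium flux fell at least 3 control SD below untreated wells in both duplicates, with normal baseline fluorescence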;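 note: 0% = blank wells without stimulus and 100% = stimulated no-compound controls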
# HEK293 ctr: counter-screen for Kir2.1 inhibitors: effect in parental HEK293 cells; 2,300 compounds, 19% hits; FluxOR signal as % of negative control (100 = no effect), % at 10 µM; shares compounds with KCNQ2 enhance; FluxOR thallium flux fluorescence; 0% = unstimulated blank wells; AID 2105;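 active = dye signal at least 3 control SD above or below untreated wells in both duplicates, raw fluorescence within 3, either direction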;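 note: percent is based on the flux ratio of peak minus minimum fluorescence over baseline F0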
# CHO-K1 Tl ctr: parental CHO-K1 activity in KCNQ2 potentiator counter-screen; shares compounds with KCNQ2 enhance; parental CHO-K1 cells, FluxOR thallium flux fluorescence; zero = vehicle mean+3SD, 100% = vehicle-minus-blank window; activity increase over 3SD of controls, % at 10 µM; 1,200 compounds, 43% hits;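 active = signal rise of at least 3 SD above the untreated control mean, in both duplicate wells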;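 note: counter screen of KCNQ2 potentiator hits so any rise reflects channel-independent effects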
# KCNQ1 sel pot: human KCNQ1 counter-target activity of KCNQ2 potentiators; shares compounds with KCNQ2 enhance; activation over 3SD threshold, % at 10 µM; AID 2283; 1,200 compounds, 28% hits; CHO KCNQ1 stable, FluxOR thallium flux fluorescence; beyond 3SD, as % of vehicle-control signal;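 active = fluorescence ratio rise of at least 3 SD of vehicle wells above their mean, in both replicate wells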;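 note: 0% = vehicle mean plus 3 SD and 100% = vehicle minus unstimulated blank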
# KCNQ2 pot conf: rat KCNQ2 channel potentiator confirmation | AID 2287 | shares compounds with KCNQ2 enhance | 1,200 compounds, 68% hits | potentiation, less the hit threshold, % at 10 µM | CHO-KCNQ2 cells, FluxOR thallium flux fluorescence;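 active = fluorescence ratio rising 3 SD or more over the vehicle control mean in both replicates, plus primary screen hit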;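 note: peak minus minimum thallium fluorescence divided by baseline after K/Tl stimulus; 0% = vehicle mean plus 3 SD and 100% = vehicle minus unstimulated blank difference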
# Kir21 spec: mouse Kir2.1 off-target activity of KCNQ2 potentiators. shares compounds with KCNQ2 enhance. HEK293 Kir2.1, FluxOR thallium flux fluorescence. activity over 3SD threshold, % at 10 µM. 1,200 compounds, 2% hits;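 active = fluorescence ratio rise of at least 3 SD above the vehicle-control mean, seen in both replicates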;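 note: 0% = vehicle mean plus 3 SD and 100% = vehicle minus no-stimulus blank window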
# KCNQ2 W236L pot: KCNQ2 potentiators acting on retigabine-insensitive rat KCNQ2 W236L mutant; shares compounds with KCNQ2 enhance; CHO KCNQ2-W236L, automated patch clamp current; current increase over 3SD of negative controls (%), active compounds read high, % at 25 µM; 940 compounds, 10% hits; AID 2558;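 active = current increase at least 3 SD of the untreated controls above them in both duplicate recordings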
# Target sequence (O88943 whole entry W236L, looked up): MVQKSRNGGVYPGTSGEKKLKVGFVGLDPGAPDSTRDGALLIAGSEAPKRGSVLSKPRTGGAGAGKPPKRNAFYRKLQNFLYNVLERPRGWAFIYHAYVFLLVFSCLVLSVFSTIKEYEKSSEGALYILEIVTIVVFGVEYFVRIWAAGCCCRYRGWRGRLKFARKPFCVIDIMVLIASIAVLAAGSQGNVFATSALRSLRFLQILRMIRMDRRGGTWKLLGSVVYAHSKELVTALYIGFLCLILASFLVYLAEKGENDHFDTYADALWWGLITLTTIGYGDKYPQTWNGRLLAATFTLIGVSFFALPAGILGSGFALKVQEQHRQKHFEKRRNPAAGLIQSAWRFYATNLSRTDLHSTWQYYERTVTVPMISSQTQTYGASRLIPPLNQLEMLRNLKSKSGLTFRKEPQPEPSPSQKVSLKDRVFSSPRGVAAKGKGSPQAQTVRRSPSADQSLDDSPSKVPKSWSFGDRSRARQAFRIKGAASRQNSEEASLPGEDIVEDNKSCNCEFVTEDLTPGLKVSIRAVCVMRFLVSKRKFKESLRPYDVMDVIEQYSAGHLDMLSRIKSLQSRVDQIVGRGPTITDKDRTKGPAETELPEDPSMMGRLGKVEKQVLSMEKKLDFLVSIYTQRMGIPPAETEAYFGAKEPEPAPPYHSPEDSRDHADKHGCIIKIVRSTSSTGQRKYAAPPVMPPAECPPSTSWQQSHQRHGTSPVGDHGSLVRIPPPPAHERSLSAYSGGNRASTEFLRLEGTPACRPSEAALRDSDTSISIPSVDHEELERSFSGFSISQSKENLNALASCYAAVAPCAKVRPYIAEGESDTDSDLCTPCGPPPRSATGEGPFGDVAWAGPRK
# Active calls of the source: *; i = inactive; . = no result given.
SMILES,KCNQ2 enhance,KCNQ2 inh,Kir21 confirm,HEK293 ctr,others
O=C(O)CC1(CC(=O)Nc2ccc3ccccc3n2)CCCCC1,1.9,i,.,.,
O=C(Nc1cc(Cl)ccc1N1CCCCC1)c1cccs1,.,i,.,.,
CCSc1nnc2ccc(-c3ccco3)nn12,1.1,i,.,.,
O=C(NCc1ccc2c(c1)OCO2)Nc1cccc(Cl)c1,21*,i,i,i,CHO-K1 Tl ctr=-11;KCNQ1 sel pot=-31;KCNQ2 pot conf=70*;Kir21 spec=-26;KCNQ2 W236L pot=i
O=C(Nc1ccc(F)cc1)NC1CCCCCCC1,1.1,i,.,.,
Cc1ccc(NC(=O)Cc2ccccc2)c(C)c1,6.4*,i,.,.,CHO-K1 Tl ctr=3.4*;KCNQ1 sel pot=-5;KCNQ2 pot conf=7.4*;Kir21 spec=-48;KCNQ2 W236L pot=i
Cc1ccoc1C(=O)Nc1ccc2ccccc2c1,19*,i,i,i,CHO-K1 Tl ctr=49*;KCNQ1 sel pot=-17;KCNQ2 pot conf=75*;Kir21 spec=-18;KCNQ2 W236L pot=i
COc1cccc2c1Oc1cc([N+](=O)[O-])cc(N(C)C(C)=O)c1C=C2,.,i,.,.,
Cc1cccc(NC(=O)CSCC(=O)Nc2cccc(S(=O)(=O)N3CCCCCC3)c2)c1,0.27,i,.,.,
Cc1ccc(S(=O)(=O)NCCC(=O)NCC(=O)Nc2c(C)cccc2C)cc1C,.,i,.,.,
CCC1(c2ccc(Cl)cc2)NC(=S)N(c2ccc(C)c(C)c2)N1 (centres undefined),29*,i,i,537%*,CHO-K1 Tl ctr=21*;KCNQ1 sel pot=-10;KCNQ2 pot conf=68*;Kir21 spec=-3
O=C(CSc1nc(O)cc(=O)[nH]1)N1CCCc2ccccc21,0.47,i,.,.,
COCCNC(=O)/C(C#N)=C/c1cccc(/C=C(\C#N)C(=O)NCCOC)c1,9.3*,i,i,i,CHO-K1 Tl ctr=-7;KCNQ1 sel pot=2.5*;KCNQ2 pot conf=1.3*;Kir21 spec=-30;KCNQ2 W236L pot=9.2%*
O=S(=O)(c1ccccc1)N(Cc1ccccc1)c1ccccn1,.,i,i,i,
C=CCOc1c(Br)cc(CNc2ccc(NC(=O)CCC)cc2)cc1OCC,18*,i,i,i,CHO-K1 Tl ctr=-13;KCNQ1 sel pot=80*;KCNQ2 pot conf=32*;Kir21 spec=-33;KCNQ2 W236L pot=i
O=C(NCc1ccc2c(c1)OCO2)c1ccc(N2CCCCCC2)c([N+](=O)[O-])c1,2.5,i,.,.,
O=S(=O)(Nc1nc(-c2ccccc2)cs1)c1cccc(C(F)(F)F)c1,1.3,i,.,.,
O=C(CCC1CCCCC1)NCc1cccs1,7.4*,i,i,i,CHO-K1 Tl ctr=54*;KCNQ1 sel pot=-12;KCNQ2 pot conf=15*;Kir21 spec=-22;KCNQ2 W236L pot=i
CCc1nc(C)cn1S(=O)(=O)c1cc(C)c(OC)cc1C,1.6,i,.,.,
COc1ccc(C(CCNC(C)c2ccccc2)C(C)C)cc1 (centres undefined),0.56,i,48%*,i,
O=C1c2cccnc2C(Nc2ccc(F)c(Cl)c2)N1Cc1cccs1 (centres undefined),.,i,.,.,
O=C(c1c(F)cccc1F)N(C1CCCCC1)C1CCCCC1,.,i,.,.,
CCOc1ccccc1OCC(=O)N/N=C(\C)Cc1ccc(OC)cc1,0.09,i,.,.,
COc1ccc(-n2nnnc2-c2ccc(S(C)(=O)=O)cc2Cl)cc1,.,i,.,.,
CCN(CC)c1c([N+](=O)[O-])c(=O)n(C)c2ccccc12,.,i,.,.,
SMILES,KCNQ2 enhance,KCNQ2 inh,Kir21 confirm,HEK293 ctr,others
Brc1ccc(CSc2nnc(-c3ccccn3)n2Cc2ccco2)cc1,.,i,.,.,
Cc1occc1C(=O)Nc1ccccc1C(=O)O,.,i,.,.,
C=CCn1c(NCc2cc(Cl)ccc2O)nc2ccccc21,.,i,.,.,
Cc1cc2c3c([nH]c2cc1S(=O)(=O)N1CCC2(CC1)OCCO2)CC(C)(C)CC3=O,5.5*,i,i,62%*,CHO-K1 Tl ctr=-3;KCNQ1 sel pot=-24;KCNQ2 pot conf=-11;Kir21 spec=-27
COc1ccc(N(CC(=O)Nc2ccc(Cc3ccncc3)cc2)S(=O)(=O)c2ccccc2)cc1,.,i,.,.,
Cc1ccc(/C(=N/Nc2nc3ccccc3s2)C2=C(O)c3ccccc3C2=O)cc1,0.85,i,i,i,
C/C=C(\C)C(=O)NCCN1C2=NC[C@H](Cc3ccccc3)N2C[C@H]1Cc1ccc(O)cc1,0.1,i,.,.,
Cc1ccc(CNC(=O)c2ccc(CNS(=O)(=O)c3ccc4c(c3)C(C)(C)C(=O)N4C)cc2)o1,0.62,i,.,.,
CCOc1cc(/C=C2/C(=O)ON=C2C)cc(Br)c1O,0.24,i,.,.,
C=CCn1c(NS(=O)(=O)c2ccccc2)c(S(=O)(=O)c2ccc(C)cc2)c2nc3ccccc3nc21,.,i,.,.,
CN(C)CC/C=C1/c2ccccc2Sc2c(O)cc(Cl)cc21,.,i,.,.,
Cn1c(COc2ccc(Cl)cc2)nnc1SCC(=O)NC1CCCC1,1.6,i,.,.,
CC1(C)Cc2c(c(N3CCOCC3)nc3snc(NC(=O)c4ccccc4)c23)CO1,8.6*,i,i,i,CHO-K1 Tl ctr=-13;KCNQ1 sel pot=-15;KCNQ2 pot conf=28*;Kir21 spec=-18;KCNQ2 W236L pot=i
O=C(NCCCOc1cccc(CN2CCCCC2)c1)c1ccc(Cl)c(Cl)c1,.,i,.,.,
CCc1nnc(NC(=O)c2nc(S(=O)(=O)Cc3ccc(C)cc3)ncc2Cl)s1,15*,i,.,.,CHO-K1 Tl ctr=-22;KCNQ1 sel pot=-16;KCNQ2 pot conf=63*;Kir21 spec=-53;KCNQ2 W236L pot=26%*
CCCCn1c(N)c(N(CC(C)C)C(=O)c2ccc(S(=O)(=O)N3CCCCC3)cc2)c(=O)[nH]c1=O,0.04,i,.,.,
CC1CCN(C(=O)CSc2nc(C(C)C)nc3c2c(=O)n(C)c(=O)n3C)CC1,27*,i,i,i,CHO-K1 Tl ctr=21*;KCNQ1 sel pot=-2;KCNQ2 pot conf=124*;Kir21 spec=-24;KCNQ2 W236L pot=i
NC(=O)C1=C[C@H](c2ccc(Br)cc2)C[C@H](OCc2ccc(CO)cc2)O1,0.05,i,45%*,i,
CCCCCCCOC(=O)C[N+](C)(C)CCOC1CC2CCC1(C)C2(C)C (centres undefined),.,i,16%*,i,
Cc1c(C)c(C)c(C(=O)c2ccc(NC(=O)c3ccccc3C(=O)O)cc2)c(C)c1C,.,i,.,.,
O=C(Nc1nnc(-c2ccc(Br)cc2)o1)c1ccco1,17*,i,i,i,CHO-K1 Tl ctr=-6;KCNQ1 sel pot=-17;KCNQ2 pot conf=19*;Kir21 spec=-32;KCNQ2 W236L pot=i
Cc1ccc(N2C(=O)N(CC(=O)NC(N)=O)C(=O)C2C)cc1 (centres undefined),1.7,i,.,.,
